In PubChem BioAssay (Tox21):
Results filed as inconclusive are left out. The source made the active and inactive calls. Unless noted, the call rests on the fitted dose curve.

Key:
[1] = Nuclear factor erythroid 2-related factor 2/antioxidant responsive element (Nrf2/ARE) small molecule agonists: qHTS cell viability counter screen in human keratinocytes (AID 1919968; active means well fitted curve in the direction sought with a large enough effect in the repeat runs; an effect the other way counts as inactive or inconclusive; further: nearly all actives have a fitted effect of over 55% in size)
In short: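 KeratinoSens cells (HaCaT keratinocytes stably carrying an ARE-luciferase reporter) were seeded at 1,500 cells/well and rested 5 h at 37 C/5% CO2. They were then exposed to compounds in DMSO for 23 h. Viability was read by CellTiter-Fluor fluorescence after 1 h.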

[2] = target: Gonadotropin-releasing hormone receptor (Homo sapiens) (UniProt P30968); assay: Human gonadotropin-releasing hormone receptor (GnRHR) small molecule agonists, calcium flux assay in GnRHR-HEK293 cells (AID 1920063); further: nearly all actives have a fitted effect of over 35% in size
In short: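 HEK293 cells stably expressing human GnRHR were plated 18 h at 37 °C, loaded with calcium dye 1 h at 37 °C, then given compound in agonist mode; fluorescence (Ex/Em 480/540) read kinetically for 3 min at 1 s intervals.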

[3] = target: KiSS-1 receptor (Homo sapiens) (UniProt Q969F8); assay: Human kisspeptin (KISS1R) small molecule agonists, calcium flux assay in KISS1R-HEK293 cells (AID 1920064; active means well fitted curve in the direction sought with a large enough effect in the repeat runs; an effect the other way counts as inactive or inconclusive)
In short: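 HEK293 cells stably expressing human KISS1R were plated 18 h at 37 °C, loaded with calcium dye for 1 h at 37 °C, then given compound by pin tool. Fluorescence (Ex/Em 480/540) was read kinetically for 3 min.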

[4] = G protein-coupled receptor (GPCR) small molecule agonists, calcium flux assay: HEK293 wild type cell line counter screen (AID 1920065)
In short: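 Cells were plated and cultured 18 h at 37 C/5% CO2, then loaded with calcium dye for 1 h at 37 C. Compounds in DMSO were pin-transferred in agonist mode, and fluorescence (Ex/Em 480/540) was read kinetically for 3 min at 1 s intervals.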

[5] = p53 small molecule agonists, cell-based qHTS assay with human liver microsomes (AID 1963577);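 further: p53 response element beta-lactamase reporter cells with liver microsomes plus NADPH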
In short: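 Reporter activation was measured by LiveBLAzer fluorescence intensity in p53RE-bla cells, which had been exposed to compounds for 16 h at 37 C alongside 0.5 mg/mL human liver microsomes and 0.5 mg/mL NADPH (final concentrations).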

[6] = p53 small molecule agonists, cell-based qHTS assay with rat liver microsomes (AID 1963578)
In short: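 Compound in DMSO added to p53RE-bla cells 5 h post-plating; rat microsomes/NADPH 0.5 mg/mL final; 16 h, 37 C; LiveBLAzer 2 h RT.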

[7] = p53 small molecule agonists, cell-based qHTS assay with human liver microsomes: qHTS cell viability counter screen (AID 1963579); further: nearly all actives have a fitted effect of over 45% in size
In short: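 HLM-supplemented (0.5 mg/mL final) and NADPH-supplemented (0.5 mg/mL final) p53RE-bla cultures, 4,000 cells per well, were dosed with compounds in DMSO for 16 h at 37 C; luminescent ATP detection (CellTiter-Glo, 30 min, room temperature) quantified surviving cells.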

[8] = p53 small molecule agonists, cell-based qHTS assay with rat liver microsomes: qHTS cell viability counter screen (AID 1963580); further: nearly all actives have a fitted effect of over 45% in size
In short: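 HCT-116 p53RE-bla, 4,000 cells/well, 5 h pre-incubation; cpd + rat liver microsomes 0.5 mg/mL + NADPH 0.5 mg/mL (final); 16 h, 37 C; CellTiter-Glo, 30 min RT; luminescence.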

[9] = p53 small molecule agonists, cell-based qHTS assay: qHTS cell viability counter screen (AID 1963581); further: nearly all actives have a fitted effect of over 45% in size
In short: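 p53RE-bla HCT-116 cells were exposed to compounds for 16 h at 37 C; after the beta-lactamase FRET read in the same wells, CellTiter-Glo was added and luminescence (intracellular ATP) read after 30 min at room temperature.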

[10] = p53 small molecule agonists, cell-based qHTS assay (AID 1963582; active means well fitted activation curve with a large enough effect in the signal ratio in the repeat runs, not every such curve was filed as active; the % refers to the signal ratio)
In short: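 p53RE-bla beta-lactamase reporter cells rested 5 h at 37 C/5% CO2, then received compounds in DMSO by pin transfer and were incubated 16 h at 37 C. LiveBLAzer B/G FRET substrate was loaded for 2 h at room temperature before fluorescence reading.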

[11] = target: 5-hydroxytryptamine receptor 2A (Homo sapiens) (UniProt P28223); assay: 5-hydroxytryptamine receptor 2A (HTR2A) small molecule antagonists, cell-based qHTS assay (AID 1963586); further: nearly all actives have a fitted effect of over 45% in size; further: potency means the concentration at half of the fitted maximal effect
In short: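 Antagonist-mode intracellular calcium assay: DOI (4 nM) added after 5 min compound pre-incubation at room temperature to dye-loaded HTR2A-CHO cells. Fluorescence followed for 3 min, sampled every second.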

[12] = target: 5-hydroxytryptamine receptor 2A (Homo sapiens) (UniProt P28223); assay: 5-hydroxytryptamine receptor 2A (HTR2A) small molecule agonists, cell-based qHTS assay (AID 1963587); further: nearly all actives have a fitted effect of over 30% in size
In short: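 Kinetic calcium-flux fluorescence (2 min, 1 sec intervals) after compound addition in agonist mode. HTR2A-CHO cells were cultured 18 h, then dye-loaded 1 h at 37 C.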

[13] = target: Muscarinic acetylcholine receptor M1 (Homo sapiens) (UniProt P11229); assay: Cholinergic receptor muscarinic 1 (CHRM1) small molecule antagonists, cell-based qHTS assay (AID 1963588); further: nearly all actives have a fitted effect of over 40% in size; further: potency means the concentration at half of the fitted maximal effect
In short: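 CHRM1-CHO calcium-flux assay, antagonist mode. Cells were seeded 18 h, dye-loaded 1 h at 37 C and given compound for 5 min at RT, then acetylcholine was added at 50nM. FDSS fluorescence was read 3 min; 15 concentrations, three runs.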

[14] = target: Muscarinic acetylcholine receptor M1 (Homo sapiens) (UniProt P11229); assay: Cholinergic receptor muscarinic 1 (CHRM1) small molecule agonists, cell-based qHTS assay (AID 1963589); further: nearly all actives have a fitted effect of over 35% in size
In short: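 CHO cells stably expressing human CHRM1, seeded 18 h at 37 C/5% CO2, dye-loaded 1 h at 37 C, then given compound in agonist mode; intracellular calcium fluorescence read kinetically at 1 s intervals. Fifteen concentrations, three independent runs.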

[15] = target: Beta-2 adrenergic receptor (Homo sapiens) (UniProt P07550); assay: Adrenergic beta2 receptor (ADRB2) small molecule antagonists, cell-based qHTS assay (AID 1963592); further: nearly all actives have a fitted effect of over 50% in size; further: potency means the concentration at half of the fitted maximal effect; on activity change, negative = inhibition: series mostly up to about 92 µM
In short: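 Cells (CHO, stable ADRB2 overexpression) incubated 18-20hr at 37C; compounds added from DMSO; agonist mix (1nM isoproterenol, 100uM IBMX, 25uM Ro-20-1724) added; 0.5hr RT; d2-cAMP and anti-cAMP-cryptate added; 1hr RT; 665/615 nm read.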

[16] = target: Beta-2 adrenergic receptor (Homo sapiens) (UniProt P07550); assay: Adrenergic beta2 receptor (ADRB2) small molecule agonists, cell-based qHTS assay (AID 1963593);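 further: CHO cells stably overexpressing human ADRB2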
In short: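 CHO cells stably over-expressing ADRB2 were plated overnight at 37C, then dosed with compounds plus a stimulation mix containing 100uM IBMX and 25uM Ro-20-1724 for 0.5hr at room temperature. cAMP was measured by HTRF competition, 1hr.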

[17] = target: D(2) dopamine receptor (Homo sapiens) (UniProt P14416); assay: Dopamine D2 receptor (DRD2) small molecule agonists, cell-based qHTS assay (AID 1963594); further: nearly all actives have a fitted effect of over 35% in size
In short: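 cAMP accumulation in DRD2-HEK293 cells measured by HTRF after 1 h detection; compounds added 10 min before NKH477 (200nM […]) forskolin-analogue stimulation, 30 min at room temperature, with Ro20-1724 present at 0.1 mM final.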

[18] = target: D(2) dopamine receptor (Homo sapiens) (UniProt P14416); assay: Dopamine D2 receptor (DRD2) small molecule antagonists, cell-based qHTS assay (AID 1963595; active means well fitted inhibition curve with a large enough effect in the signal ratio in the repeat runs, with a control signal flat; the % refers to the signal ratio; further: potency means the concentration at half of the fitted maximal effect)
In short: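 Antagonism was scored as restored cAMP in HEK293-DRD2 cells. These cells were stimulated with 200 nM NKH477 and 12 nM quinpirole for 30 min at room temperature, in the presence of 0.1 mM Ro20-1724.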

[19] = cAMP Responsive Elements (CRE) small molecule agonists, cell-based qHTS assay (AID 1963590)
In short: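 CRE-bla HEK 293T cells in DMEM with 10% dialyzed FBS, NEAA, pyruvate and 25 mM HEPES were plated 18 h at 37 C/5% CO2, then exposed to compounds in DMSO for 3 h before LiveBLAzer B/G FRET substrate addition.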

[20] = cAMP Responsive Elements (CRE) small molecule antagonists, cell-based qHTS assay (AID 1963591; active means well fitted inhibition curve with a large enough effect in the signal ratio in the repeat runs, not every such curve was filed as active; the % refers to the signal ratio)
In short: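 CRE-bla HEK293T cells were plated 18 h at 37 °C/5% CO2, pinned with compound in DMSO, then stimulated with NKH477 at 0.25 uM final for 3 h. LiveBLAzer B/G FRET substrate was added and plates incubated 2 h at room temperature.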
On the % scale 0 is the no-effect control and ±100 the full control effect.

D(2) dopamine receptor (Homo sapiens), sequence (P14416 whole entry, looked up): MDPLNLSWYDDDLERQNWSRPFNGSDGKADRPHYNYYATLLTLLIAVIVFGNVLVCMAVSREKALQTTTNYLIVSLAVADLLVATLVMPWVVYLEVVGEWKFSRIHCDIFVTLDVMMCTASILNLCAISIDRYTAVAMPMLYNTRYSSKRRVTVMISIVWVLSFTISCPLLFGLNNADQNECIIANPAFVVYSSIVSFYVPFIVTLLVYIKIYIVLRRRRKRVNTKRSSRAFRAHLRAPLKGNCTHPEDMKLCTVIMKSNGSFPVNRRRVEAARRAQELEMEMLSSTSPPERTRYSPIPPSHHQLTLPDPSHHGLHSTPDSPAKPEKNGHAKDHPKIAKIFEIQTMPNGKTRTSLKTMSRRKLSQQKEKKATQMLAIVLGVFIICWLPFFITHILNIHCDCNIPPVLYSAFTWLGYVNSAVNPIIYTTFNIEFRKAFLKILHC
Muscarinic acetylcholine receptor M1 (Homo sapiens), sequence (P11229 whole entry, looked up): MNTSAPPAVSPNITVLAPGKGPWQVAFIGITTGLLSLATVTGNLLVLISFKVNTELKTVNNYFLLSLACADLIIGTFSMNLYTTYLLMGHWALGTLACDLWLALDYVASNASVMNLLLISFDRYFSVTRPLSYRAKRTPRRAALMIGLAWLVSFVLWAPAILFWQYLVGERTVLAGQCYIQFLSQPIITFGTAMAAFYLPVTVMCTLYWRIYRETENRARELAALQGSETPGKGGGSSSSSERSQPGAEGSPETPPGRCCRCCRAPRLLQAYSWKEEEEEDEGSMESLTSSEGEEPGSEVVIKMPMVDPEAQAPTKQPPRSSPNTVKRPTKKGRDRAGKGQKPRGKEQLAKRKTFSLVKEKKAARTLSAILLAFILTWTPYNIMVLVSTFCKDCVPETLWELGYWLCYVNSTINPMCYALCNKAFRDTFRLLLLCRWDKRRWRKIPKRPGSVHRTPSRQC
Gonadotropin-releasing hormone receptor (Homo sapiens), sequence (P30968 whole entry, looked up): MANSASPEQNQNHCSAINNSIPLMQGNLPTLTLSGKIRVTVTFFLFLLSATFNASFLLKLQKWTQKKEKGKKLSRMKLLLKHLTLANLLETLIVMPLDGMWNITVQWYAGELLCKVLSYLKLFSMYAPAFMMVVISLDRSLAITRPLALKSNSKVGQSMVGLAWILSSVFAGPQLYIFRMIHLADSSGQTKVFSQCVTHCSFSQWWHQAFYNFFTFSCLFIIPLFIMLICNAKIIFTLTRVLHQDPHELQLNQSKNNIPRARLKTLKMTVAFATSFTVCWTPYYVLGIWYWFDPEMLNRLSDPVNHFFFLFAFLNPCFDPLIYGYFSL
5-hydroxytryptamine receptor 2A (Homo sapiens), sequence (P28223 whole entry, looked up): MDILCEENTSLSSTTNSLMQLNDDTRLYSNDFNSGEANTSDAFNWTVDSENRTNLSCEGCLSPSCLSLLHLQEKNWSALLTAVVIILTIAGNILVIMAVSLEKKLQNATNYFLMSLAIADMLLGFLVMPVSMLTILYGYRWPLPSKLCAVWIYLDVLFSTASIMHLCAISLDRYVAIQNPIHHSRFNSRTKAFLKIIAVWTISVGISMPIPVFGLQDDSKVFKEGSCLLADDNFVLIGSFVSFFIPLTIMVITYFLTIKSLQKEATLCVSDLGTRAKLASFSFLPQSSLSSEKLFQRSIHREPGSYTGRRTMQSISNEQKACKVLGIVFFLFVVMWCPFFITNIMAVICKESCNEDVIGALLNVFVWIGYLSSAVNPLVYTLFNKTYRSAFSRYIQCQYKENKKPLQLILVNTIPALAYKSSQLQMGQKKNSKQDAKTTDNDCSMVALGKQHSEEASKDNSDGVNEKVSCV
Beta-2 adrenergic receptor (Homo sapiens), sequence (P07550 whole entry, looked up): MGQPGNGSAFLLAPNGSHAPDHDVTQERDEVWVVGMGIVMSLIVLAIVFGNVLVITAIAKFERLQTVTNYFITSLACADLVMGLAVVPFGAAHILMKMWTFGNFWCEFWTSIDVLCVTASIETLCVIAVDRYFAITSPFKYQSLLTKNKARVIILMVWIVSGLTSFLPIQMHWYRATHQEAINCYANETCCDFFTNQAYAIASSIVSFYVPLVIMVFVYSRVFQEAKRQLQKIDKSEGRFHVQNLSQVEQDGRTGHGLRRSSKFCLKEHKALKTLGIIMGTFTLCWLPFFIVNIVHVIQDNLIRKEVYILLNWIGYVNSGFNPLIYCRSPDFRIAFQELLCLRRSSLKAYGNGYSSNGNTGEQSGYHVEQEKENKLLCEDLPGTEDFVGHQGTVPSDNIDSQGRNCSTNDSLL
KiSS-1 receptor (Homo sapiens), sequence (Q969F8 whole entry, looked up): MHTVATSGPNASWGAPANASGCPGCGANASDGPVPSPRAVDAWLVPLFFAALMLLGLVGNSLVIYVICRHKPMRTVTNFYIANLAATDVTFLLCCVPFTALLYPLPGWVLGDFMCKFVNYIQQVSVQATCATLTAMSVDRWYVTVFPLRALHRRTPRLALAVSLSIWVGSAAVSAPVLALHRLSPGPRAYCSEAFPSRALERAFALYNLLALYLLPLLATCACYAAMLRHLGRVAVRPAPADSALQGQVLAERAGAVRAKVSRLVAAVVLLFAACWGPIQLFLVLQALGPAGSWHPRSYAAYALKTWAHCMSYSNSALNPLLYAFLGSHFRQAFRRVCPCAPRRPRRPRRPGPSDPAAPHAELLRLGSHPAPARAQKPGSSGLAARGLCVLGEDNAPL

Cc1c(F)cc2c(=O)c(C(=O)O)cn3c2c1CCC3C (configuration not stated)
inactive: Potency [1] | Potency [2] | outcome [3] | outcome [4] | Potency [5] | Potency [6] | Potency [7] | Potency [8] | Potency [9] | Potency [10] | Potency [11] | Potency [12] | Potency [13] | Potency [14] | Potency [15] | Potency [16] | Potency [17] | Potency [18]

C/C=C(\C)C(=O)OCC/C=C\CC
inactive: Potency [1] | Potency [2] | outcome [3] | outcome [4] | Potency [5] | Potency [6] | Potency [7] | Potency [8] | Potency [9] | Potency [10] | Potency [11] | Potency [12] | Potency [13] | Potency [14] | Potency [19] | Potency [20] | Potency [15] | Potency [17] | Potency [18]

Cc1nc2n(c(=O)c1CCN1CCC(C(=O)c3ccc(F)cc3)CC1)CCS2
inactive: Potency [1] | Potency [2] | outcome [3] | outcome [4] | Potency [5] | Potency [6] | Potency [7] | Potency [8] | Potency [9] | Potency [10] | Potency [12] | Potency [14] | Potency [19] | Potency [20] | Potency [15] | Potency [16] | Potency [17]
active: Potency [11] 0.0041 µM | Potency [18] 0.0668 µM

COc1ccccc1N1CCN(CCCNc2cc(=O)n(C)c(=O)n2C)CC1
inactive: Potency [1] | Potency [2] | outcome [3] | outcome [4] | Potency [5] | Potency [6] | Potency [7] | Potency [8] | Potency [9] | Potency [10] | Potency [11] | Potency [12] | Potency [19] | Potency [20] | Potency [18]
active: Potency [13] 10.3 µM | Potency [15] 13.3 µM

CC1=CP(=O)(c2ccccc2)CC1 (configuration not stated)
inactive: Potency [1] | Potency [2] | outcome [3] | outcome [4] | Potency [5] | Potency [6] | Potency [7] | Potency [8] | Potency [9] | Potency [10] | Potency [11] | Potency [12] | Potency [13] | Potency [14] | Potency [19] | Potency [20] | Potency [16] | Potency [17] | Potency [18]

CCCC(C)c1ccccc1O (configuration not stated)
inactive: Potency [1] | Potency [2] | outcome [3] | outcome [4] | Potency [5] | Potency [6] | Potency [7] | Potency [8] | Potency [9] | Potency [10] | Potency [11] | Potency [12] | Potency [13] | Potency [14] | Potency [15] | Potency [17] | Potency [18]

Cc1cccn2c(=O)c(-c3nnn[nH]3)cnc12
inactive: activity change, negative = cytotoxicity [1] 0.925% [at 19 µM] | activity change [2] -0.454% [at 11.8 µM, stronger effect = higher value] | activation [3] 0.024% [at 15.8 µM] | activation [4] -0.181% [at 11.8 µM] | activation [5] 6.61% [at 13.5 µM] | activation [6] 0.054% [at 13.6 µM] | activity change, negative = cytotoxicity [7] -18.5% [at 13.5 µM] | activity change, negative = cytotoxicity [8] -1.1% [at 13.5 µM] | activity change, negative = cytotoxicity [9] -1.22% [at 13.5 µM] | activation [10] 1.33% [at 13.5 µM] | activity, negative = inhibition [11] 5.08% [at 12.7 µM] | activation [12] 1.65% [at 15.9 µM] | activity, negative = inhibition [13] -2.73% [at 12.6 µM] | activation [14] -0.574% [at 15.8 µM] | activity change, negative = inhibition [20] 5.45% [at 18.9 µM] | activity change, negative = inhibition [15] 1.4% [at 19 µM] | activation [17] 2.69% [at 19 µM] | activity change, negative = inhibition [18] -1.25% [at 18.9 µM]
